These results are taken from paper PMC11062922 (Nature Chemical Biology, 2023).

What all share (parameters): species or system human, MV4-11 + K-562 + COLO205 + SK-N-BE2 + OVCAR-8
In one experiment the test system is AKT3. The following applies: read-out: apparent Kd, n = 1.
The next experiment deals with PIM2. The settings on record: read-out: apparent Kd, n = 1.
For a further experiment, the system named is STK11. The following applies: read-out: apparent Kd, compound concentrations: 100 nM and 1000 nM (sheet 'Samples'), n = 1.
A further experiment relates to PIK3C3. The settings on record: read-out: apparent Kd, n = 1.
The subject of a further experiment is AKT2. The settings on record: read-out: apparent Kd, n = 1.
In a further experiment the test system is IKBKE. The settings on record: read-out: apparent Kd, n = 1.
The next experiment has as its system MAP2K2. The following applies: read-out: apparent Kd, compound concentrations: 100 nM and 1000 nM (sheet 'Samples'), n = 1.
The next experiment deals with MAP4K3. The settings on record: read-out: apparent Kd, compound concentrations: 100 nM and 1000 nM (sheet 'Samples'), n = 1.
For a further experiment, the system named is PIK3C2A. The settings on record: read-out: apparent Kd; compound concentrations: 100 nM and 1000 nM (sheet 'Samples'), CATDS: 1.67467583314573E-2; n = 1.
Another experiment relates to TEC. The settings on record: read-out: apparent Kd; compound concentrations: 100 nM and 1000 nM (sheet 'Samples'), CATDS: 1.49433127144414E-2; n = 1.
In the next experiment the test system is TP53RK. The settings on record: read-out: apparent Kd, compound concentrations: 100 nM and 1000 nM (sheet 'Samples'), n = 1.
A further experiment has as its system ACVR1. The following applies: read-out: apparent Kd, n = 1.
For another experiment, the system named is NEK9. The following applies: read-out: apparent Kd, n = 1.
The test system of another experiment is TGFBR1. The settings on record: read-out: apparent Kd; compound concentrations:100 nM and 1000 nM (sheet 'Samples'); n = 1.
Another experiment relates to DDR1. The settings on record: read-out: apparent Kd; compound concentrations: 100 nM and 1000 nM (sheet 'Samples'), CATDS: 4.92942958534755E-2; n = 1.
A further experiment deals with CDK10. The settings on record: read-out: apparent Kd; compound concentrations:100 nM and 1000 nM (sheet 'Samples'); n = 1.
For a further experiment, the system named is MAP4K5. The following applies: read-out: apparent Kd; compound concentrations: 100 nM and 1000 nM (sheet 'Samples'), CATDS: 8.9413368005166593E-3; n = 1.
The next experiment relates to RPS6KA1. The settings on record: read-out: apparent Kd; compound concentrations: 100 nM and 1000 nM (sheet 'Samples'), CATDS: 9.1961356652332602E-3; n = 1.
The mark [1] stands for this setting: compound concentrations:100 nM and 1000 nM (sheet 'Samples').

Like-named read-outs stand apart in the source and are kept apart here.

Turning to `CS(=O)(=O)CCn1c(=O)c(Oc2ccc(F)cc2F)cc2cnc(NC3CCOCC3)nc21` [RO5027956-000], the potency estimated from few doses in the experiment on AKT3 (setting [1]) was 2170 nM; in the experiment with PIM2 (setting [1]), 1660 nM.

For `CNCC#Cc1c(F)ccc2c1/C(=C/c1[nH]ccc1OC)C(=O)N2.Cl` [RO0281601-001], the potency estimated from few doses in the experiment with STK11 (CATDS: 2.1927929235579201E-2) was 1930 nM.

Consider `Cc1cccc(Nc2nc(N[C@H]3CCNC3)ncc2C(N)=O)c1.Cl` [GSK2197149A], for which the potency estimated from few doses in the experiment with PIK3C3 (setting [1]) is 1110 nM.

For `CCn1c(-c2cccnc2O)nc2cnccc21` [SB-736715], the potency estimated from few doses in the experiment with AKT2 (compound concentrations: 100 nM and 1000 nM (sheet 'Samples'), CATDS: 1.4638911444233901E-2) was 1360 nM; in the experiment with IKBKE (compound concentrations: 100 nM and 1000 nM (sheet 'Samples'), CATDS: 1.31503893194051E-2) it was 1730 nM; in the experiment with MAP2K2 (CATDS: 1.1967755653937401E-2), 2210 nM; in the experiment on MAP4K3 (CATDS: 1.18582584558427E-2), 2260 nM; with PIK3C2A, 1040 nM; in the experiment with PIK3C3 (compound concentrations: 100 nM and 1000 nM (sheet 'Samples'), CATDS: 1.55952310039979E-2) it was 1190 nM. Further, the potency estimated from few doses in the experiment on PIM2 (compound concentrations: 100 nM and 1000 nM (sheet 'Samples'), CATDS: 1.60081703977401E-2) was 1130 nM; in the experiment with STK11 (CATDS: 1.3793469415990099E-2), 1550 nM; in the experiment with TEC it was 1300 nM; in the experiment with TP53RK (CATDS: 1.2573959142924701E-2), 1940 nM.

As for `NCC(NC(=O)c1cc(-c2cn[nH]c2)c(-c2ccnc3[nH]ccc23)s1)c1ccccc1.NCC(NC(=O)c1cc(-c2cn[nH]c2)c(-c2ccnc3[nH]ccc23)s1)c1ccccc1.O=C(O)C(F)(F)F.O=C(O)C(F)(F)F` (stereo not shown) [GSK1325775A], in the experiment with ACVR1 (compound concentrations: 100 nM and 1000 nM (sheet 'Samples'), CATDS: 3.5400947915422802E-2), the potency estimated from few doses is 1180 nM.

As for `CC(C)Oc1ccc2c(-c3ccnc(Nc4ccc(N5CCN(C)CC5)cc4)n3)cnn2n1` [GW696155X], the figures for the potency estimated from few doses in the experiment with IKBKE (setting [1]) and in the experiment with NEK9 (setting [1]) were 343 nM and 26 nM, respectively.

With `CNc1cc(-c2ccc3c(N)n[nH]c3c2)nc(N)n1` [GSK2224810A], the potency estimated from few doses with AKT2 (setting [1]) is 1880 nM; in the experiment on TGFBR1, 1160 nM.

For the compound `c1cnn2ncc(-c3ccnc(Nc4ccc5c(c4)OCCO5)n3)c2c1` [GW806290X], the potency estimated from few doses was 1300 nM in the experiment with AKT2 (compound concentrations: 100 nM and 1000 nM (sheet 'Samples'), CATDS: 2.25042579106303E-2); 1770 nM in the experiment on AKT3 (compound concentrations: 100 nM and 1000 nM (sheet 'Samples'), CATDS: 2.0651194958325798E-2); 1530 nM in the experiment on MAP2K2 (CATDS: 2.1479851181110499E-2); 1030 nM in the experiment on NEK9 (compound concentrations: 100 nM and 1000 nM (sheet 'Samples'), CATDS: 2.42273764121115E-2).

As to `CN(c1ccc(NC(=O)NCCN2CCOCC2)cc1)c1ccnc(Nc2ccc(CS(C)(=O)=O)cc2)n1.Cl` [GW830365A], in the experiment on DDR1, the potency estimated from few doses is 1360 nM.

In the case of `CN(C)CC(O)COc1ccc(Nc2nccc(-c3cnn4nc(N5CCOCC5)ccc34)n2)cc1` (stereo not shown) [GW767488X], the potency estimated from few doses is 455 nM with ACVR1 (setting [1]); 1360 nM in the experiment on CDK10; 2010 nM with IKBKE (setting [1]); 314 nM in the experiment on NEK9 (setting [1]); 581 nM in the experiment with PIK3C3 (setting [1]).

On to `CCCc1cc(N2CCCN(C)CC2)nc2sc3c(N)ncnc3c12` [BI00604564], for which the potency estimated from few doses in the experiment on AKT3 (compound concentrations: 100 nM and 1000 nM (sheet 'Samples'), CATDS: 0.13900414431421401) was 1920 nM.

Turning to `NC(=O)c1cc(-c2ccccc2)cc2c(C3CCNCC3)c[nH]c12` [GSK301362A], the potency estimated from few doses in the experiment on PIM2 (setting [1]) is 1500 nM.

Consider `COc1cc[nH]c1/C=C1\C(=O)Nc2ccc(F)c(C#CC3(O)CCNCC3)c21.Cl` [RO0282986-001], for which the potency estimated from few doses in the experiment on MAP2K2 (CATDS: 1.07586832750675E-2) is 1010 nM; with MAP4K3 (CATDS: 9.73261825141249E-3) it was 1470 nM; in the experiment on MAP4K5 it was 2190 nM; with RPS6KA1 it was 1900 nM; in the experiment with STK11 (CATDS: 1.0901325293505499E-2), 966 nM.

In the case of `O=C1N=C(NCc2cccs2)O/C1=C\c1ccc2ncccc2c1` [RO4624208-000], in the experiment on TP53RK (CATDS: 4.7970425138991198E-2), the potency estimated from few doses was 1610 nM.
